Results reported in the supplement of paper PMC10849652.
Targets with a hit are over-represented here; the source holds about 8,800 in all. About 0.5% of all pairs of compound and target were hits. Unmarked numbers belong to inactive results.

Experiments:
Experiment in all cases: log2 fold change, soluble protein after heating vs DMSO (PISA); higher = thermal stabilisation; K562 lysate, 10 uM; active = over 0.2 and 3.5 SD of the protein, either way, in both replicates (recomputed)
alvocidib = compound: CN1CC[C@H](c2c(O)cc(O)c3c(=O)cc(-c4ccccc4Cl)oc23)[C@H](O)C1 [alvocidib]
Summary of the method: (§1)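 Dounce homogenisation of K562 pellets in PBS pH 7.4 with 1 mM MgCl2 produced a crude extract, used at 1 mg/mL protein. Exposure to 10 μM compound lasted 30 min, and aliquots were then heated for 3 min across 48°C-58°C, pooled and brought to 0.5% NP-40 at 4°C. The supernatant after 21,000xg for 90 min was quantified by TMTpro 16plex LC-MS/MS with channel sums equalised. Duplicate values are given as log-two fold change in thermal stability relative to solvent controls.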

Tubastatin A = compound: CN1CCc2c(c3ccccc3n2Cc2ccc(C(=O)NO)cc2)C1 [Tubastatin A]
Summary of the method: as §1

[1] = compound: CNC(=O)C1=CC=CC=C1NC2=NC(=NC=C2Cl)NC3=C(C=C(C=C3)N4CCOCC4)OC
Summary of the method: as §1

defactinib = compound: CNC(=O)c1ccc(Nc2ncc(C(F)(F)F)c(NCc3nccnc3N(C)S(C)(=O)=O)n2)cc1 [defactinib]
Summary of the method: as §1

[2] = compound: CNc1nc(-c2ccc3c(N)n[nH]c3c2)cc(N2C[C@@H](C(=O)NC3CCCCC3)CC[C@H]2C)n1
Summary of the method: as §1

encorafenib = compound: COC(=O)N[C@@H](C)CNc1nccc(-c2cn(C(C)C)nc2-c2cc(Cl)cc(NS(C)(=O)=O)c2F)n1 [encorafenib]
Summary of the method: as §1

[3] = compound: COC(=O)[C@H](CCSC)NC(=O)C1=C(C=C(C=C1)NC[C@H](CS)N)C2=CC=CC=C2
Summary of the method: as §1

alisertib = compound: COc1cc(Nc2ncc3c(n2)-c2ccc(Cl)cc2C(c2c(F)cccc2OC)=NC3)ccc1C(=O)O [alisertib]
Summary of the method: as §1

[4] = compound: COc1cc2nc(-c3cc(F)ccc3O)nc(N[C@@H]3CNC[C@H]3C(C)(C)O)c2cc1OC
Summary of the method: as §1

gefitinib = compound: COc1cc2ncnc(Nc3ccc(F)c(Cl)c3)c2cc1OCCCN1CCOCC1 [gefitinib]
Summary of the method: as §1

lapatinib = compound: CS(=O)(=O)CCNCc1ccc(-c2ccc3ncnc(Nc4ccc(OCc5cccc(F)c5)c(Cl)c4)c3c2)o1 [lapatinib]
Summary of the method: as §1

pictilisib = compound: CS(=O)(=O)N1CCN(Cc2cc3nc(-c4cccc5[nH]ncc45)nc(N4CCOCC4)c3s2)CC1 [pictilisib]
Summary of the method: as §1

crizotinib = compound: C[C@@H](Oc1cc(-c2cnn(C3CCNCC3)c2)cnc1N)c1c(Cl)ccc(F)c1Cl [crizotinib]
Summary of the method: as §1

[5] = compound: C[C@H](C1=CC=C(C=C1)C(=O)NC2=C3C=CNC3=NC=C2)N
Summary of the method: as §1

duvelisib = compound: C[C@H](Nc1ncnc2nc[nH]c12)c1cc2cccc(Cl)c2c(=O)n1-c1ccccc1 [duvelisib]
Summary of the method: as §1

gandotinib = compound: Cc1cc(Nc2cc(CN3CCOCC3)c3nc(C)c(Cc4ccc(Cl)cc4F)n3n2)n[nH]1 [gandotinib]
Summary of the method: as §1

tozasertib = compound: Cc1cc(Nc2cc(N3CCN(C)CC3)nc(Sc3ccc(NC(=O)C4CC4)cc3)n2)n[nH]1 [tozasertib]
Summary of the method: as §1

doramapimod = compound: Cc1ccc(-n2nc(C(C)(C)C)cc2NC(=O)Nc2ccc(OCCN3CCOCC3)c3ccccc23)cc1 [doramapimod]
Summary of the method: as §1

bafetinib = compound: Cc1ccc(NC(=O)c2ccc(CN3CC[C@H](N(C)C)C3)c(C(F)(F)F)c2)cc1Nc1nccc(-c2cncnc2)n1 [bafetinib]
Summary of the method: as §1

[6] = compound: Cc1cccc(CC(=O)N2CCc3c2ccc(-c2cn(C)c4ncnc(N)c24)c3F)n1
Summary of the method: as §1

UniProt Q96SB4, sequence (Q96SB4 whole entry, looked up): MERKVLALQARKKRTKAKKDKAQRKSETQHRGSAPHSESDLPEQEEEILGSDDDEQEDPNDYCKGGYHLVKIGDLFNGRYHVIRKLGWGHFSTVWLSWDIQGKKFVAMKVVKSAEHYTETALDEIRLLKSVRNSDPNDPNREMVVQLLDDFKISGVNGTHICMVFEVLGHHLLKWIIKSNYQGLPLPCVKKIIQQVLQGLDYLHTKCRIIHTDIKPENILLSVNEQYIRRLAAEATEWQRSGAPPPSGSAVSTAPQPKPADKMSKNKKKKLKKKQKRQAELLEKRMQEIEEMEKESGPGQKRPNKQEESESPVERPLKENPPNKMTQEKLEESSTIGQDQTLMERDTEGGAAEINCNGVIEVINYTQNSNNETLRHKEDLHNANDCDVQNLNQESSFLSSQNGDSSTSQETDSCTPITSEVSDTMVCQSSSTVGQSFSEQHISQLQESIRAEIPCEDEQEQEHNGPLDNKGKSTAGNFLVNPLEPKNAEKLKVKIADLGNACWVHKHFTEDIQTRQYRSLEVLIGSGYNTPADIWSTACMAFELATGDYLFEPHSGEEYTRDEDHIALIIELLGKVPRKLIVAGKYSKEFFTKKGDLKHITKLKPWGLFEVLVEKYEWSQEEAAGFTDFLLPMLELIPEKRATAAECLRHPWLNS
UniProt O75528, sequence (O75528 whole entry, looked up): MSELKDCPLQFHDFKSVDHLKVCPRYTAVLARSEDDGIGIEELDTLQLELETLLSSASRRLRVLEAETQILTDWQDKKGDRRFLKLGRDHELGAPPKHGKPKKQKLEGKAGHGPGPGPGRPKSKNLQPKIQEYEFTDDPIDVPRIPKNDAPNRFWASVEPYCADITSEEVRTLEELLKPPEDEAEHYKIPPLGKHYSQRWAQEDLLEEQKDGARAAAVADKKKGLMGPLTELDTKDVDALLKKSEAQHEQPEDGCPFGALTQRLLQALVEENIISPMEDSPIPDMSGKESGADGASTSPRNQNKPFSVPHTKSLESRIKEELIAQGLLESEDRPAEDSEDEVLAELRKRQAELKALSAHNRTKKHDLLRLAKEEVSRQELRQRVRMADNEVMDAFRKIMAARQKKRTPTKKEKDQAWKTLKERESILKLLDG
UniProt Q9BWW4, sequence (Q9BWW4 whole entry, looked up): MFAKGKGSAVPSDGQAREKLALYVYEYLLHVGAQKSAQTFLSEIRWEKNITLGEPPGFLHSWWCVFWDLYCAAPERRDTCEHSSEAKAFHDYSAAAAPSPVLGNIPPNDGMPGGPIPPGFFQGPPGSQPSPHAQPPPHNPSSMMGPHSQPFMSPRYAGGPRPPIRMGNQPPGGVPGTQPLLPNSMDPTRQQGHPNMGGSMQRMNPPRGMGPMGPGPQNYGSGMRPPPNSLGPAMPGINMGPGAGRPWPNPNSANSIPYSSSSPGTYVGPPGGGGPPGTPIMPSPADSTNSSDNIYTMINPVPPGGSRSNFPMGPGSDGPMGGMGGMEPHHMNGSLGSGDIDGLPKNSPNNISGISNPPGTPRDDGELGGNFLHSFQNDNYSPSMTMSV
UniProt Q8WUM9, sequence (Q8WUM9 whole entry, looked up): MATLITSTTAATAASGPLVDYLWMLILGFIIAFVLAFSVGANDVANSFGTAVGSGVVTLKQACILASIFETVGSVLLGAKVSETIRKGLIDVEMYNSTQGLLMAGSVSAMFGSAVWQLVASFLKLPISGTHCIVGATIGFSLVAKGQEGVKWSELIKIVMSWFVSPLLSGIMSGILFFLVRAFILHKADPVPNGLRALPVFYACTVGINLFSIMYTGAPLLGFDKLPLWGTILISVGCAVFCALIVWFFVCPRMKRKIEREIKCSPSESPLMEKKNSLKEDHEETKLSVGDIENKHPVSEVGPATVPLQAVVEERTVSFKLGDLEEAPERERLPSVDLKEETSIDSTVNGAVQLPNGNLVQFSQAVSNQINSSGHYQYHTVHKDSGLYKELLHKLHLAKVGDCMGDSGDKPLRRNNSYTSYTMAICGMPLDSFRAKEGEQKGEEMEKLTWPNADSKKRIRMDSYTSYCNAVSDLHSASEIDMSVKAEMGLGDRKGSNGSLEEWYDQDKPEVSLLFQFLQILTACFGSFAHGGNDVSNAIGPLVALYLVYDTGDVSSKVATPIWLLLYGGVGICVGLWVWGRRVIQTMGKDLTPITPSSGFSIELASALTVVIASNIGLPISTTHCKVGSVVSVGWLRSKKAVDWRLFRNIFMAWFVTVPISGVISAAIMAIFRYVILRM
UniProt P35270, sequence (P35270 whole entry, looked up): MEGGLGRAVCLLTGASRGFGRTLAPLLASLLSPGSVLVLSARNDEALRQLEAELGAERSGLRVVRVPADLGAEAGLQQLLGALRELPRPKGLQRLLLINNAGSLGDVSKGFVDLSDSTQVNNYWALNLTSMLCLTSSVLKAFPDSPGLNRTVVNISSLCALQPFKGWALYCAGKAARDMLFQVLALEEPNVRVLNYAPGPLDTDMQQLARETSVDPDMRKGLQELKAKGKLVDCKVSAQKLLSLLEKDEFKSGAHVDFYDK
UniProt Q9UMZ2, sequence (Q9UMZ2 whole entry, looked up): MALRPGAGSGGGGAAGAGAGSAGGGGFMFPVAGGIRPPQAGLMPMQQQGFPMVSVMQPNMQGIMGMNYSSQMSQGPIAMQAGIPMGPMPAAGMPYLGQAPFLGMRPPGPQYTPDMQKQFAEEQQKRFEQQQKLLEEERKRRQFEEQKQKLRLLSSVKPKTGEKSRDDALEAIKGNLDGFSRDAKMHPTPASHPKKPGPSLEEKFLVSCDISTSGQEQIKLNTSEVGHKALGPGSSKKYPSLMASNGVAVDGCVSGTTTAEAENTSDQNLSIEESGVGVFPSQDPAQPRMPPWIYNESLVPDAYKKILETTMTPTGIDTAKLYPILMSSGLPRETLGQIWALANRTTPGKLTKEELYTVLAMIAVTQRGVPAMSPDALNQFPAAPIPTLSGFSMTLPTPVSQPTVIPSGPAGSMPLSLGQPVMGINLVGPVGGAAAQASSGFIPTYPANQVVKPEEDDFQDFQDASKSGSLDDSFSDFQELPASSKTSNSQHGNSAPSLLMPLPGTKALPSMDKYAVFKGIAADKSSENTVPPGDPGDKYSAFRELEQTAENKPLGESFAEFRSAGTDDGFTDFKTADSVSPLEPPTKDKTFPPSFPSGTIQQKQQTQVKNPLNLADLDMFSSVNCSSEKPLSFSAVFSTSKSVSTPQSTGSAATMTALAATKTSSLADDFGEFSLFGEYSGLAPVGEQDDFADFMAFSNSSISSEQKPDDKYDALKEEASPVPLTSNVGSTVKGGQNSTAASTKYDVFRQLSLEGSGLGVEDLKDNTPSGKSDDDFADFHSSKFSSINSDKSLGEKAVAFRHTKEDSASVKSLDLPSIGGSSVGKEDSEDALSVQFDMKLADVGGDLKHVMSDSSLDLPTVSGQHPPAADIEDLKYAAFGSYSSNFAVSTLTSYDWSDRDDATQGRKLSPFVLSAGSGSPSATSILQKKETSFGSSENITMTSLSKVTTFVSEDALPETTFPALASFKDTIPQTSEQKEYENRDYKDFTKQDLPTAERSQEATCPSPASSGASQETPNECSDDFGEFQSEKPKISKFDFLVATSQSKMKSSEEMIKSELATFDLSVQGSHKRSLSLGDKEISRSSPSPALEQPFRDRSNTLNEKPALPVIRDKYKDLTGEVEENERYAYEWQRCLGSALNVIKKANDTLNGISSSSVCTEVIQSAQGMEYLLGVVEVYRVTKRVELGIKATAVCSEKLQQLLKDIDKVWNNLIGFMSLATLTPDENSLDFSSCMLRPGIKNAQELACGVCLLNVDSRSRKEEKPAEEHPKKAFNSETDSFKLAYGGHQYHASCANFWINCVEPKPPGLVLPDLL
UniProt Q15022, sequence (Q15022 whole entry, looked up): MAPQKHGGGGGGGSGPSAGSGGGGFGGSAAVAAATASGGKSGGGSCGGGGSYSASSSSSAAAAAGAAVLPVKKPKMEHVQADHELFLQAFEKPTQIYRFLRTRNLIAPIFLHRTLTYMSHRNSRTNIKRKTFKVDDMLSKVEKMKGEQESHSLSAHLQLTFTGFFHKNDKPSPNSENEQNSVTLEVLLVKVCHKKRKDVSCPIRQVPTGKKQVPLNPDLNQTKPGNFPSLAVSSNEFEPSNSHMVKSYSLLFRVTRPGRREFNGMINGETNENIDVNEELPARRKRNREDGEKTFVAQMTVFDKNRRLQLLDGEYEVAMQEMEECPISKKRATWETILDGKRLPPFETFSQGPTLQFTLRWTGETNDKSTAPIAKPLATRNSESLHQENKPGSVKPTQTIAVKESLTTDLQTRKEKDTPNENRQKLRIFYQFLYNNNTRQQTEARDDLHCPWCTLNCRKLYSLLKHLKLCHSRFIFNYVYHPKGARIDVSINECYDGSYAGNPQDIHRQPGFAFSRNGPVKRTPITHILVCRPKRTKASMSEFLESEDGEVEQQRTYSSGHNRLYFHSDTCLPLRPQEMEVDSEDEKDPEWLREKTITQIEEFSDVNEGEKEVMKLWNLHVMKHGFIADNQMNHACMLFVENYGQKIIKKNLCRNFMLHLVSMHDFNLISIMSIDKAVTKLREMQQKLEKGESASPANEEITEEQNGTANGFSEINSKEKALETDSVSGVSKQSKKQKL
UniProt P05455, sequence (P05455 whole entry, looked up): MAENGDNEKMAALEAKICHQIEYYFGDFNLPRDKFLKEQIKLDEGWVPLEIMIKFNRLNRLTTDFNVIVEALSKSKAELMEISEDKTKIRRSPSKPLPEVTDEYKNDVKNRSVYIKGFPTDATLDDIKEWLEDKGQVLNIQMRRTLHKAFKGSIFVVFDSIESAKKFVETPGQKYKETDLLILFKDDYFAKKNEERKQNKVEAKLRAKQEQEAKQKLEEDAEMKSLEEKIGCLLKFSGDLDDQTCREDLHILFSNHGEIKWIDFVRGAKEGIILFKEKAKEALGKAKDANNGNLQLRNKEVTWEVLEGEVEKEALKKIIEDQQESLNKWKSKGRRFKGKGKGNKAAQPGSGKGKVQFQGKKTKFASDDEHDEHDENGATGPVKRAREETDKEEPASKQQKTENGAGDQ
UniProt P62306, sequence (P62306 whole entry, looked up): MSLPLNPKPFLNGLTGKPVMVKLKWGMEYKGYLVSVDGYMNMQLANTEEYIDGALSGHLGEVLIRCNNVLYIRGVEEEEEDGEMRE

| Target | log2 fold change (alvocidib) | log2 fold change (Tubastatin A) | log2 fold change [1] | log2 fold change (defactinib) | log2 fold change [2] | log2 fold change (encorafenib) | log2 fold change [3] | log2 fold change (alisertib) | log2 fold change [4] | log2 fold change (gefitinib) | log2 fold change (lapatinib) | log2 fold change (pictilisib) | log2 fold change (crizotinib) | log2 fold change [5] | log2 fold change (duvelisib) | log2 fold change (gandotinib) | log2 fold change (tozasertib) | log2 fold change (doramapimod) | log2 fold change (bafetinib) | log2 fold change [6] |
| --- | --- | --- | --- | --- | --- | --- | --- | --- | --- | --- | --- | --- | --- | --- | --- | --- | --- | --- | --- | --- |
| SNRPF (UniProt P62306) | -0.119 | -0.028 | -0.02 | 0.014 | -0.034 | 0.021 | 0.014 | -0.03 | 0.022 | 0.084 | 0.021 | -0.029 | -0.077 | -0.237 | 0.076 | 0.21 | -0.016 | 0.026 | 0.05 | 0.218 |
| SLC26A6 (UniProt Q9BXS9) | -0.095 | -0.05 | -0.004 | 0.055 | 0.086 | -0.016 | -0.111 | 0.06 | -0.056 | -0.022 | -0.009 | 0.05 | -0.023 | 0.016 | 0.067 | 0.051 | 0.047 | -0.003 | -0.003 | 0.118 |
| SYNRG (UniProt Q9UMZ2) | 0.026 | -0.016 | -0.021 | 0.015 | 0.002 | -0.004 | 0.024 | 0.033 | 0.003 | -0.006 | 0.022 | -0.016 | 0.016 | 0.043 | -0.041 | -0.037 | 0.024 | -0.023 | -0.032 | -0.044 |
| SUZ12 (UniProt Q15022) | -0.004 | -0.012 | 0.009 | 0.049 | 0.027 | 0 | 0.101 | -0.057 | -0.062 | 0.062 | 0.015 | 0.043 | -0.021 | 0.048 | -0.016 | 0.027 | 0.006 | 0 | -0.113 | 0.009 |
| STAU1 (UniProt O95793) | 0.062 | -0.06 | 0.051 | 0.027 | -0.04 | 0.078 | -0.009 | 0.072 | -0.007 | 0.012 | -0.018 | 0.03 | 0.005 | 0.27 (active) | 0.019 | -0.086 | 0.014 | 0.056 | -0.089 | -0.062 |
| SRPK1 (UniProt Q96SB4) | 0.286 (active) | -0.062 | 0.189 | 0.106 | 0.008 | -0.029 | 0.102 | 0.006 | 0.015 | 0.018 | -0.006 | 0.008 | -0.089 | 0.1 | 0.025 | 0.17 | -0.016 | 0.233 | -0.028 | -0.054 |
| SLC20A1 (UniProt Q8WUM9) | 0.002 | 0.054 | -0.012 | -0.155 | 0.016 | -0.039 | -0.057 | -0.026 | 0.036 | 0.05 | -0.002 | -0.065 | -0.009 | 0.016 | 0.038 | -0.016 | -0.006 | 0.042 | -0.075 | -0.013 |
| STK36 (UniProt Q9NRP7) | -0.33 | 0.331 | -0.048 | -0.263 | 0.528 | -0.027 | 0.042 | 0.081 | 0.199 | -0.093 | -0.213 | -0.007 | -0.833 | -0.551 | 0.191 | 0.284 | 0 | 0.202 | -0.322 | 0.398 |
| SMAD2 (UniProt Q15796) | -0.058 | 0.009 | 0.167 | 0.01 | 0.038 | -0.01 | 0.03 | -0.069 | 0.006 | 0.016 | -0.006 | -0.042 | -0.055 | -0.073 | -0.066 | -0.006 | -0.027 | -0.025 | -0.005 | 0.06 |
| SSB (UniProt P05455) | 0.057 | 0.018 | -0.02 | -0.019 | -0.015 | -0.029 | 0.022 | -0.003 | 0.002 | -0.008 | -0.024 | 0.015 | 0.046 | 0.05 | -0.01 | -0.03 | 0.009 | -0.032 | 0.017 | -0.036 |
| SND1 (UniProt Q7KZF4) | 0.009 | -0.121 | 0.015 | 0.019 | -0.019 | -0.019 | 0.195 | 0.026 | -0.004 | -0.017 | -0.008 | -0.012 | -0.034 | 0.077 | 0.008 | -0.108 | 0 | 0.034 | -0.028 | -0.009 |
| SSBP3 (UniProt Q9BWW4) | 0.028 | 0.074 | 0 | 0.072 | 0.008 | 0.032 | 0.02 | 0.018 | -0.016 | -0.054 | 0.039 | -0.158 | 0.018 | -0.014 | 0.019 | -0.019 | -0.041 | 0.014 | -0.06 | 0.029 |
| TADA3 (UniProt O75528) | 0.001 | -0.04 | 0.044 | -0.007 | 0.06 | 0.029 | -0.024 | 0 | 0.001 | 0.03 | -0.005 | 0.009 | 0.017 | -0.09 | -0.002 | 0.143 | 0.066 | 0.006 | -0.051 | 0.087 |
| SPR (UniProt P35270) | 0.164 | -0.1 | 0.071 | 0.019 | 0.01 | -0.097 | 0.22 | 0.163 | -0.017 | -0.013 | -0.015 | 0.472 (active) | 0.276 | -0.029 | -0.059 | 0.467 (active) | 0.025 | -0.06 | -0.09 | -0.117 |
| STIM1 (UniProt Q13586) | 0.008 | -0.056 | -0.041 | -0.018 | 0.024 | 0.003 | -0.016 | 0.008 | -0.106 | -0.013 | -0.056 | -0.028 | -0.053 | 0.145 | -0.007 | -0.095 | 0.032 | 0.044 | -0.056 | -0.037 |
| TARDBP (UniProt Q13148) | -0.006 | -0.318 (active) | -0.044 | 0 | -0.139 | 0.181 | 0.137 | 0.012 | -0.004 | 0.06 | 0.002 | 0.145 | 0.018 | 0.005 | -0.045 | 0.115 | 0.022 | 0.282 | -0.055 | 0.044 |
